# Test results taken from PubChem BioAssay (Tox21).
# Inconclusive results are not listed. A number with no mark means an inactive call. Activity calls are given as the source filed them. Calls come from the whole dose curve; as a rule, active = well fitted cell-killing curve with a large enough effect in the repeat runs; inconclusive = weak or mixed curves, or effect the other way; inactive = flat fitted curve, though single readings scatter.
# Assay: qHTS assay to identify small molecule agonists of the sonic hedgehog signaling (Shh) pathway - cell viability counter screen (AID 1259366); note: nearly all actives have a fitted effect of over 50% in size
# Conditions: NIH/3T3 Gli1-Luc viability, CellTiter-Fluor, 24 h; series mostly up to 92.4 µM; viability change, negative = cytotoxic: at the top concentration
# Text: National Center for Advancing Translational Sciences [NCATS]
# NIH Chemical Genomics Center [NCGC]
# U.S. Environmental Protection Agency [EPA]
# National Institutes of Environmental Health Sciences [NIEHS]
# National Toxicology Program [NTP]
# U.S. Food and Drug Administration [FDA]
# The sonic hedgehog (Shh) pathway is essential for normal embryonic development. Dysregulation of the Shh pathway can cause severe developmental defects in organs. Therefore chemicals that interfere with the pathway are potential developmental toxicants. A cell line designated 3T3Gli1-Luc (DMB/OARSA/CFSAN/FDA, Laurel, MD), a NIH/3T3 derived clone containing stably integrated Gli1-Luc reporter is used to detect chemical interference of the Shh pathway, by changes in the expression of the firefly Luc gene under the control of the Gli1 transcriptional response element. This cell line was used to screen Tox21 libraries for identifying and prioritizing the potential developmental toxicants that interfere Shh pathway. The cytotoxicity of the compounds was tested in parallel by measuring the cell viability using CellTiter-Fluor assay system (Promega, Madison, WI) in the same wells.
# Tox21 Assay Protocol Summary:
# 3T3 Gli1-Luc cells were dispensed at 2,000 per well in 5uL of culture medium into white solid bottom 1536-well plates (Greiner Bio-One, Monroe, NC) using a Multidrop Combi (Thermo Scientific, Waltham, MA) dispenser. The assay plates were incubated at 37 C and 5% CO2 for 4hr, and then 23nL of compounds dissolved in DMSO and positive control were transferred using a Pintool station (Wako, San Diego, CA). The assay plates were incubated at 37C and 5% CO2 for 24hr. For viability read, after 23hr of compound treatment, 1uL of CellTiter-Fluor reagent (Promega Corporation, Madison, WI) was added to each well of the assay plates using Flying Reagent Dispenser (FRD, Aurora Discovery, San Diego, CA) and incubated the assay plates at 37C for 1hr. The fluorescence signal was quantified using a ViewLux plate reader (Perkin Elmer, Shelton, CT).
# % is set by controls: 0 for no effect and ±100 for the full control effect; potency is the fitted concentration of half-maximal effect.
Compound,"viability change, negative = cytotoxic",Potency
CCCCCC(=O)OCCc1ccccc1,7.51%,
CC(N)C12CC3CC(CC(C3)C1)C2 (stereo not given),-14.8% [at 42.5 µM],
CCOC(=O)c1cnc2c(cnn2CC)c1NN=C(C)C,1.5% [at 42.5 µM],
CC(=O)Oc1cccc(C)c1,0.364% [at 42.5 µM],
[K+],9.45%,
NCCCC[C@H](N[C@@H](CCc1ccccc1)C(=O)O)C(=O)N1CCC[C@H]1C(=O)O,7.46% [at 42.5 µM],
CC(C)(C)c1ccc(-c2ccc(C(C)(C)C)cc2)cc1,2.08%,
C=CCOCC(O)CO (stereo not given),0.857%,
CN1[C@@H]2CC[C@H]1CC(OC(=O)C(O)c1ccccc1)C2 (stereo not given in full),5.78% [at 42.5 µM],
CC1(C)[C@@H]2CC[C@@]1(C)[C@H](O)C2,2.72%,
Cc1ccccc1N=C(N)N=C(N)N,-6.86%,
COc1ccccc1OCC1CNC(=O)O1 (stereo not given),0.585% [at 42.5 µM],
CC1=NN(c2cc(S(=O)(=O)O)ccc2Cl)C(=O)C1N=Nc1ccccc1 (stereo not given),,13.7 µM (active)
Cc1onc(-c2c(Cl)cccc2Cl)c1C(=O)Cl,4.41% [at 42.5 µM],
CCN1CCOCC1,-0.669%,
CNC(=O)Nc1ccc(Cl)c(Cl)c1,1.12%,
Cc1ncc(COP(=O)(O)O)c(C=O)c1O,5.83% [at 42.5 µM],
C=C(C)C(=O)OCCOCCOCCOCCOC(=O)C(=C)C,-11.7%,
CC(=O)c1ccc2ccccc2c1,3.67%,
CC1CCC(CO)CC1 (stereo not given),0.574%,

Compound,"viability change, negative = cytotoxic",Potency
O=C1c2ccccc2C(=O)c2cc(O)ccc21,-9.21%,
CCCCCCC#CC(=O)OC,4.92%,
Cc1nc(C2CCCCC2)c(-c2ccc(S(N)(=O)=O)c(F)c2)o1,3.04% [at 42.5 µM],
COCCOCC(OC)OC,0.0447% [at 42.5 µM],
CCCc1nn(C)c2c(=O)[nH]c(-c3cc(S(=O)(=O)N4CCN(C)CC4)ccc3OCC)nc12,-13.9% [at 42.5 µM],
CC(C)(C)C(=O)Oc1ccc(S(=O)(=O)Nc2ccccc2C(=O)NCC(=O)O)cc1,-2.14% [at 42.5 µM],
NC(CCC(=O)O)C(=O)O (stereo not given),-0.146%,
Nc1ccn([C@@H]2O[C@H](CO)[C@@H](O)[C@@H]2O)c(=O)n1,2.15%,
CCOC(=O)c1ccccc1,1.75%,
O=C1NC(=O)C2CC=CCC12 (stereo not given),-0.508%,
C1CCC2=NCCCN2CC1,0.765%,
O=C(O)c1cc(C(=O)O)cc(C(=O)O)c1,6.3%,
O=C1CCCCCCCCCCCCCCO1,-0.655%,
O=C(O)c1cn(C2CC2)c2cc(N3CCNCC3)c(F)cc2c1=O,-3.15% [at 42.5 µM],
CCCO[Si](OCCC)(OCCC)OCCC,5.81%,
CCOC(=O)CCC(=O)OCC,-3.42%,
CC(C)(N)C#N,-4.13%,
CN(C)CCCN(C)CCCN(C)C,6.1%,
Clc1cc(Cl)cc(Cl)c1,7.92%,
CCCC(=O)O[C@]1(C(=O)CC)CC[C@H]2[C@@H]3CCC4=CC(=O)CC[C@]4(C)[C@H]3[C@@H](O)C[C@@]21C,-3.1% [at 42.5 µM],
